This is an account of results in PubChem BioAssay.

A number with no mark means an inactive call. No rule for the calls is given here.

As usually defined, the inhibition is the percentage by which the read-out fell short of the control.

In this experiment the target is Pantothenate synthetase (Mycobacterium tuberculosis (strain ATCC 25618 / H37Rv)) (UniProt P9WIL5). The experiment is described as follows: Coupled enzyme confirmation of inhibitors against recombinant Mtb PanC (AID 375).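 Also: 0% = full reaction with vehicle and 100% = no enzyme background.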 To be noted: coupled enzyme assay; at 10 µM, active compounds read high.
Pantothenate synthetase (Mycobacterium tuberculosis (strain ATCC 25618 / H37Rv)), sequence (P9WIL5 whole entry, looked up): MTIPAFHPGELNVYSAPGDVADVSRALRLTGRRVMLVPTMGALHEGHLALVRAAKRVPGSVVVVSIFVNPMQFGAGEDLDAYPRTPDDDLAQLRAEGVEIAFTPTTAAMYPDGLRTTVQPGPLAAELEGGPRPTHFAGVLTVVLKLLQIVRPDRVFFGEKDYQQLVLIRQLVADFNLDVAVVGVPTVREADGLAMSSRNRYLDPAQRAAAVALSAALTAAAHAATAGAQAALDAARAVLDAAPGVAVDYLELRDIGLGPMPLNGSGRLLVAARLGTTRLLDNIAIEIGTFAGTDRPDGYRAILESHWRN
Regarding `Cc1cc(NC(=O)c2ccccc2)ncc1NC(=O)c1ccco1`, the inhibition is 0%.

Consider `CCOCCCNC(=O)CS(=O)(=O)Cc1nc(-c2cccc(OC)c2)oc1C`, for which the inhibition was 0%.

`C[C@@H]1C[C@H](O)c2cc(Cl)ccc2N1`: the inhibition is 8%.

Regarding `CCOc1ccc(NC(=O)C2CC(=O)N(C(C)C)C2)cc1` (stereo not drawn), the inhibition is 2%.

As for `C=C(c1ccc(O)cc1)c1ccc(O)cc1`, the inhibition is 0%.

Consider `COC(=O)c1ccc2ncccc2c1`, for which the inhibition was 0%.

As to `Cc1cc(C)c(Cn2c(=O)n(CCCC(=O)NCc3ccco3)c(=O)c3ccccc32)c(C)c1`, the inhibition was 7%.

On to `Cc1cc(NC(=O)CSc2nccn2-c2ccc(Cl)cc2)no1`, for which the inhibition is 0%.

With `COc1ccc(C(c2nnnn2C2CCCC2)N2CCN(C3CCCC3)CC2)cc1OC` (stereo not drawn), the inhibition is 4%.

Regarding `CCOc1ccc2cc(C#N)c(SCC(=O)N3CCOCC3)nc2c1`, the inhibition is 0%.

Consider `O=C(CN1C(=O)c2ccccc2S1(=O)=O)Nc1ccc(S(=O)(=O)N2CCCCCC2)cc1`, for which the inhibition was 6%.

For `CCCCCCNC(=O)Cc1c(O)c2ccccc2[nH]c1=O`, the inhibition was 5%.

Regarding `Cn1c(=O)c2c(nc(NCCc3ccccc3)n2CC(=O)NCCc2ccccc2)n(C)c1=O`, the inhibition was 0%.

Regarding `CCCCCn1c(=O)[nH]c2cc(C(=O)NCCN3CCOCC3)ccc2c1=O`, the inhibition was 1%.

As to `COc1ccc(C(C)(C)C)cc1NC(=O)Nc1ccc2c(c1)OCO2`, the inhibition was 5%.

Regarding `CN(C)CCC(c1ccc(Br)cc1)c1ccccn1` (stereo not drawn), the inhibition is 0%.

Turning to `O=C1CCCc2nc(N3CCCCC3)sc21`, the inhibition is 5%.

In the case of `CN(C)Cc1c(O)ccc2oc(Cc3ccccc3)cc12`, the inhibition is 8%.
